Over roughly 110,000 compounds, “z-score” has its median near -0.1; the highest 2% begin near 2. The sample holds the highest values, similar compounds and a random draw of the others, so the mix is not that of the screen. Activity calls are given as the source filed them.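 How the source made its calls: active means z-score in the third read window above 3 or below -3; inactive means the rest.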

Sequence of Metabotropic glutamate receptor 8 (Rattus norvegicus) (P70579 whole entry, looked up): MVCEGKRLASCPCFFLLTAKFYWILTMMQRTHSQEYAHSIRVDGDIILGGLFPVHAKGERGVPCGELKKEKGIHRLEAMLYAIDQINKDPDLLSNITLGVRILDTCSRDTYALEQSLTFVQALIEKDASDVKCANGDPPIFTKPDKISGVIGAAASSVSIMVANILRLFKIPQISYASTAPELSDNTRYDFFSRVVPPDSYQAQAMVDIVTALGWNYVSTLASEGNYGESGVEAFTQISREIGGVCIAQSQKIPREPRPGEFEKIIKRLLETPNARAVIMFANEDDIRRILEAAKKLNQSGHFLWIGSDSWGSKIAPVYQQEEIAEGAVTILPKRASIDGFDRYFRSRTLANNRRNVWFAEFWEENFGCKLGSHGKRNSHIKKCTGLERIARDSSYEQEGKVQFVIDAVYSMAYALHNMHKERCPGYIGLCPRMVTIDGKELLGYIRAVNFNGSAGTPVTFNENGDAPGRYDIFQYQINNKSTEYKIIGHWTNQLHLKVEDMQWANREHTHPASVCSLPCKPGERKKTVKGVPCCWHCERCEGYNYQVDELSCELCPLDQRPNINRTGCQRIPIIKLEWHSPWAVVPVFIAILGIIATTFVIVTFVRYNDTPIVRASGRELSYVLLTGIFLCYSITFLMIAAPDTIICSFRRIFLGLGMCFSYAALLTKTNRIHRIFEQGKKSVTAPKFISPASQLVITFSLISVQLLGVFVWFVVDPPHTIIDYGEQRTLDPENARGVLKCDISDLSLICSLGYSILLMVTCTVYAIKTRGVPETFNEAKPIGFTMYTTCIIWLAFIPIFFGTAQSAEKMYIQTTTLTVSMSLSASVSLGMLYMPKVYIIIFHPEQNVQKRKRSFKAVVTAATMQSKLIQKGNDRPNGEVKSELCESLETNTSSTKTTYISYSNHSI

This test concerns the target Metabotropic glutamate receptor 8 (Rattus norvegicus) (UniProt P70579). In words: rat mGluR8 modulators via GIRK flux, primary screen, cell-based, thallium flux, HTS (AID 488969). To be noted: HEK293 rat mGluR8, GIRK (G protein-gated inwardly rectifying potassium channel) thallium flux, FluoZin2; at 10 µM; stronger effect = higher value; submaximal glutamate (EC20) added with thallium.
Consider `C=CCC(NC(C)c1ccccc1)c1ccco1` (centres undefined), for which the z-score was 0.174.

The molecule `CCC(=O)Nc1ccc(S(=O)(=O)N2CCCCC2)cc1OC` registered a z-score of 0.0489.

`COc1cccc(-c2ccc(=O)n(CC(=O)Nc3cc4c(cc3NC(C)=O)OCCO4)n2)c1` gave a z-score of 2.05.

The molecule `CCn1c(=O)c2ccccc2n2c(SCC(=O)N3CCc4ccccc4C3)nnc12` came in with a z-score of 1.51.

As to `S=c1[nH]nc(-c2ccc3ccccc3n2)n1Cc1ccccc1`, the z-score was 0.834.

`CC(C)Oc1ccc(C2CC(=O)N(c3ccc(N(C)C)cc3)C2=O)cc1` (centres undefined) registered a z-score of -0.0638.

The molecule `O=C(Nc1cccc(C(F)(F)F)c1)c1cc(-c2cccs2)on1` displayed a z-score of -0.52.

In the case of `COc1ccc2nc(N=Nc3ccc(N(C)C)cc3)sc2c1`, the z-score was 0.141.

As to `Cc1cccc(NC(=O)CN2C(=O)S/C(=C\c3cc(C)n(C)c3C)C2=O)c1`, the z-score was 0.326.

`C/C=C/c1ccc(OCCOCCOc2cccc3cccnc23)c(OC)c1`: the z-score was -0.356.

As for `O=C(Cc1ccccc1)NC(=S)Nc1cccc(C(F)(F)F)c1`, the z-score was 4.01 (active).

`CCOC(=O)/C(N=Nc1c(Br)cc(Br)cc1Br)=C(\C)O` came in with a z-score of 0.239.

In the case of `CCN(CC)CCn1c(=S)[nH]c2cc(Cl)ccc2c1=O`, the z-score was 1.41.

For the molecule `O=C(c1ccc2c(=O)n(Cc3ccco3)c(=S)[nH]c2c1)N1CCN(Cc2ccccc2)CC1`, the z-score is 0.611.

As to `CCN(CC)C(=O)CN(c1ccc2c(c1)OCO2)S(C)(=O)=O`, the z-score was determined as 2.51.

`O=C(N=Nc1c(O)n(Cc2ccccc2)c2ccccc12)c1ccc(O)cc1` showed a z-score of -0.143.

For `COC(=O)C1=C(C)N(CCc2ccc(OC)cc2)C(=O)C1`, the z-score amounted to 2.28.

On to `CCCCCC[n+]1c(-c2ccc(Cl)cc2Cl)csc1Nc1ccccc1`, for which the z-score is -0.156.

The molecule `Cc1ccc(CSc2ncnc3c2cnn3Cc2ccccc2)cc1` gave a z-score of -0.449.

`Cc1ccc(S(=O)(=O)NC(CC(C)C)C(=O)NCc2ccco2)cc1` (centres undefined) yielded a z-score of 0.0163.

Molecule `Cc1cccc2c1N1C(=O)c3c(C(=O)O)cccc3C1CC2C` (centres undefined) showed a z-score of -0.265.

With `CCN1/C(=C2/OC(=S)N(C)C2=O)Sc2ccccc21`, the z-score was 1.02.

`CCOCc1nnc(NC(=O)c2cccs2)s1` yielded a z-score of 0.125.

Take `Cc1ccc2cc(COC(=O)c3ccncc3)c(=O)[nH]c2c1`: the z-score was -0.162.

Turning to `COc1ccc(Nc2ccc(S(=O)(=O)N3CCCCC3)cc2[N+](=O)[O-])cc1Cl`, the z-score is 0.547.

Molecule `CC(C)n1c(CCC(=O)O)ccc1-c1ccccc1` registered a z-score of 2.11.

In turn, `Cc1ccc(S(=O)(=O)NNc2nc3ccccc3nc2C(F)(F)F)cc1` registered a z-score of -0.286.

As to `NCCCCCc1nnc(SCc2ccccc2Cl)o1`, the z-score amounted to 1.74.

Molecule `Cc1cccc(C(=O)Nc2ccc(NC(=O)Cc3ccc(Cl)cc3)cc2)c1` showed a z-score of -0.0593.

`Cc1cccc(NC(=O)CN(c2ccc(C(C)C)cc2)S(=O)(=O)c2c(C)nn(C)c2C)n1` displayed a z-score of 2.21.

In the case of `OCc1cc(CO)c(O)c(CCc2ccccc2)n1`, the z-score is 0.171.

`CC(CNCC1CCCO1)COc1cccc2ccccc12` (centres undefined) returned a z-score of 0.285.

`CC(C)OCCCNC(=O)c1cccc(NC(=O)c2ccccc2)c1` returned a z-score of 2.99.

For the molecule `CCOC(=O)c1sc2nc(CC(=O)OC)nc(NCc3ccco3)c2c1C`, the z-score is -0.245.

As for `Cc1ccc(OCC(O)Cn2c(=N)n(CCN3CCCCC3)c3ccccc32)cc1` (centres undefined), the z-score is 4.9 (active).

`O=C1N=C(c2ccccc2)S/C1=C\c1cccs1` yielded a z-score of 2.92.

`Cc1nc2ccsc2c(=O)n1-c1ccc(Cl)cc1` displayed a z-score of -0.0701.

In turn, `COc1ccccc1NC(=O)COC(=O)c1ccc2c(c1)nc(C)n2-c1ccccc1` had a z-score of -0.283.

Take `CN(C)CCCOc1ccc(C(C)(C)c2ccccc2)cc1`: the z-score is 3.07 (active).

Take `O=C(NC(=S)NC1CCCCCC1)c1cncc(Br)c1`: the z-score was 6.87 (active).

In turn, `O=C(c1ccc(Cl)cc1)C1CCN(C(=O)C2CC2)CC1` yielded a z-score of 0.108.

Regarding `O=C(N/C=C\c1ccccc1)NCc1ccc(Cl)cc1`, the z-score was 0.197.

As for `CC(C)NC(=O)NC(=O)COc1ccc(Br)cc1Br`, the z-score was -0.136.

In turn, `O=C(CSc1cccc2cccnc12)NCc1ccco1` yielded a z-score of -0.028.

In the case of `CC(C)c1ccc(/C=N/Nc2ccc(C(=O)O)cc2)cc1`, the z-score is -0.222.

`O=C(Cn1c(=O)n(Cc2ccccc2)c(=O)c2ccccc21)NCc1ccco1`: the z-score is -1.05.

Molecule `O=C(Cn1nc(Cl)nc1Cl)c1cc2ccccc2oc1=O` returned a z-score of -0.931.

As to `CCN1CNC(=S)N(c2ccccc2OC)C1`, the z-score came to -0.242.

With `CCOc1cc(/C=N/NC(=O)CNc2cccc(C)c2)ccc1OC(=O)c1ccccc1`, the z-score was 5.52 (active).

Turning to `CCCn1c(SCC(=O)Nc2nnc(-c3ccccc3)s2)nnc1-c1ccccn1`, the z-score was -0.176.

For the molecule `Cn1cccc1Cc1nnc(SCC(=O)NC2CCCC2)n1-c1ccc(F)cc1`, the z-score is 2.33.

In turn, `Clc1cccc(Cl)c1Cn1cnc(=NCc2ccco2)c2[nH]cnc21` came in with a z-score of -0.33.

In turn, `CCC(=O)Nc1ccc(N2CCCCC2)cc1` registered a z-score of -0.169.

On to `Cc1ccc(S(=O)(=O)c2nc(C(C)(C)C)oc2N2CCOCC2)cc1`, for which the z-score was -0.0758.

`CCC(C)(C(=O)NC1CCCCC1)N(C(=O)c1ccccn1)c1ccc(C)cc1` (centres undefined): the z-score is -0.103.

For `Cc1cc(C)cc(C(=O)NCC(=O)OCC(=O)N2c3ccccc3NC(=O)C2(C)C)c1`, the z-score is -0.138.

For the molecule `O=C(Nc1ccccc1N1CCOCC1)c1cccs1`, the z-score was 0.511.

In turn, `COc1cccc(CNn2cnnc2)c1OCc1ccc(F)cc1` registered a z-score of -0.661.

Molecule `CC(=O)c1c(C)nn(C(C)CC(=O)O)c1C` (centres undefined) showed a z-score of -0.0267.

As for `C/C(Cn1cnc([N+](=O)[O-])n1)=N\NC(=O)c1ccc(Br)cc1`, the z-score worked out at -0.261.

`COC(=O)c1ccc(OC(=O)c2ccco2)cc1` came in with a z-score of 0.696.

Turning to `O=C(Cn1nnc(-c2ccccc2F)n1)NCCc1ccccc1`, the z-score is -0.146.

Molecule `COC(=O)c1ccccc1NC(=O)C1CCC(=O)N1S(=O)(=O)c1ccc(C)cc1` (centres undefined) returned a z-score of 0.251.

Regarding `S=C(Nc1ccccc1)c1ccccn1`, the z-score was determined as 2.52.

For `Cc1ccccc1NC(=S)c1nc2ccccc2[nH]1`, the z-score is 10.9 (active).

As to `COc1ccc(CN(CCC#N)C(=S)NC(=O)c2ccccc2)cc1`, the z-score was 4.49 (active).

`S=C(NCC1CCCCC1)Nc1ccc(Oc2ccccc2)cc1`: the z-score amounted to 0.317.

Molecule `CCCC(=O)NC(NC(=S)Nc1c(C)n(C)n(-c2ccccc2)c1=O)C(Cl)(Cl)Cl` (centres undefined) displayed a z-score of -0.165.

With `CCOc1ccc(C(C)=O)cc1COC(=O)C1=COCCO1`, the z-score was -1.15.

On to `O=C(NCCCn1ccnc1)Nc1ccc(Cl)c(Cl)c1`, for which the z-score was 3.92 (active).

As to `CCCCCCCn1c(=N)n(CC(=O)c2ccco2)c2ccccc21`, the z-score is 4.65 (active).

With `CCOc1ccc2c(c1)-c1c(ssc1=S)C(C)(C)N2C`, the z-score was found to be -0.11.

For the molecule `COc1ccc(OCCCN2CCCC(C)C2)cc1` (centres undefined), the z-score is 0.314.

For the molecule `O=C(Nc1nnc(C2CC2)o1)c1ccc(S(=O)(=O)N2CCCc3ccccc32)cc1`, the z-score is 1.85.

Molecule `COC(=O)c1ccc(CSc2nc3c(cnn3-c3ccccc3)c(=O)[nH]2)o1` showed a z-score of -0.686.

In turn, `N/C(=N\OC(=O)Cc1cccc2ccccc12)c1ccccn1` came in with a z-score of 0.135.

As for `O=C(CSc1nnc(-c2ccc(OC(F)F)cc2)o1)NC(=O)NCc1ccco1`, the z-score was -0.253.

As for `CCc1ccc(Nc2nnc(SCC(=O)N(C)CC(=O)Nc3ccccc3CC)s2)cc1`, the z-score was -0.439.

The molecule `COC(=O)c1ccc(Oc2nc3c(c(=O)n(C)c(=O)n3C)n2CCC(C)C)cc1` had a z-score of 1.63.

For the molecule `O=C(c1ccc(Cl)c(S(=O)(=O)N2CCc3ccccc3C2)c1)N1CCN(c2ccccc2)CC1`, the z-score is -0.0565.

On to `COc1ccc(Cn2nnnc2C(c2ccc(F)cc2)N2CCN(C3CCCC3)CC2)cc1` (centres undefined), for which the z-score is 3.92 (active).

As to `CCN(C(=O)CSc1nc2ccccc2n1CCc1ccccc1)C1CCS(=O)(=O)C1` (centres undefined), the z-score is 3.88 (active).

`O=C(CC1NCCNC1=O)OCCCc1ccccc1` (centres undefined) registered a z-score of 1.22.

The molecule `COc1ccc(-c2nnc(NC(=O)C3=COCCO3)o2)cc1` showed a z-score of 0.731.

Molecule `OCCN=c1cc(-c2ccccc2)oc2ccc(Cl)cc12` had a z-score of 0.389.

Molecule `S=C1NCCc2ccc(Cl)cc2C1c1ccccc1` (centres undefined) gave a z-score of -0.00171.

In the case of `CN1CCN(CC(=O)Nc2c(C(=O)C3CC3)oc3ccccc23)CC1`, the z-score came out at -0.346.

In turn, `CCOC(=O)c1c(CN2CCOCC2)n(-c2ccccc2)c2cc(Br)c(O)c(CN(C)C)c12` displayed a z-score of -0.781.

`Cc1cc(/C=C(\C#N)C(=O)NC2CC2)c(C)[nH]1` came in with a z-score of 0.155.

Turning to `COc1cccc(C(=O)Cn2c(=O)n(CC3CCCO3)c(=O)c3ccccc32)c1` (centres undefined), the z-score is -0.719.

`CC1CCN(c2ccccc2NC(=S)NC(=O)c2ccco2)CC1`: the z-score was 3.89 (active).

Take `CC(=O)Nc1cccc2c1C(=O)N(c1cccc(C)c1)C2=O`: the z-score was 3.13 (active).

`COc1ccccc1N(CN1CCCC1=O)C(=O)c1ccccc1F` returned a z-score of -0.699.

Turning to `O=c1[nH]cnc2sc3c(c12)CCN(Cc1ccccc1)C3`, the z-score stood at 0.233.

Regarding `Cc1nc(CN2CCOCC2)cc(=O)[nH]1`, the z-score was 0.197.

`Cc1ccc(NCCC(=O)c2ccc(Cl)cc2)cc1` gave a z-score of -0.27.

Consider `COc1ccc(CNC(=O)CSCc2cnn(-c3ccccc3)c2-n2cccc2)cc1`, for which the z-score is 0.0302.

For the molecule `Cc1c(O)nc(SCC(=O)Nc2ccc3c4c(cccc24)CC3)n(-c2ccccc2)c1=O`, the z-score was -0.768.

Molecule `CC(OC(=O)Cc1coc2cc3c(cc12)CCC3)C(=O)NCc1ccc2c(c1)OCO2` (centres undefined) yielded a z-score of 0.706.

On to `S=C1Nc2cc(Cl)ccc2Sc2ccccc21`, for which the z-score was 11.3 (active).

For `Cc1ccc(C(=O)COC(=O)c2n[nH]c(=O)c3ccccc23)cc1`, the z-score is -0.454.

In turn, `O=C(CCc1ccccc1)NC(=S)Nc1cccc(Br)c1` returned a z-score of 0.0148.

Consider `O=C(O/N=C\c1ccc(N2CCCCC2)c([N+](=O)[O-])c1)c1cccc(Cl)c1`, for which the z-score was -0.494.

Take `COc1ccc(C2c3c(oc4ccccc4c3=O)C(=O)N2c2ccccn2)cc1` (centres undefined): the z-score was -0.221.

Molecule `CCOC(=O)c1cc(CC)sc1NC(=O)c1ccc(N2C(=O)CCC2=O)cc1` gave a z-score of -0.383.

For `CCOc1ccccc1NC(=S)NC(=O)CCCOc1ccc(Cl)cc1Cl`, the z-score is -0.0571.

In turn, `Cc1nnc(SCC(=O)NCc2ccco2)n1-c1ccccc1` yielded a z-score of -0.0052.

In the case of `CCOC(=O)c1cnc2c(Cl)cccc2c1NCCN(C)C`, the z-score was found to be 0.313.

For `O=C(CSc1n[nH]c(-c2ccc(S(=O)(=O)N3CCCCC3)cc2)n1)Nc1nccs1`, the z-score is 0.951.

On to `CC(C)(C)c1cnnn1-c1ccc(-c2csc(N)n2)cc1`, for which the z-score is -0.0644.

Take `CCOc1ccc(OCC)c(-c2c(=O)n(OCc3ccccc3Br)c3ccccc3[n+]2[O-])c1`: the z-score is 1.8.

With `Cc1cccc(N(C)C(=O)c2coc(=O)c3ccccc23)c1`, the z-score was -0.042.

Molecule `COc1ccccc1C1(CCNS(=O)(=O)c2ccc(C)cc2)CCOC(C(C)C)C1` (centres undefined) showed a z-score of -0.293.

`CCC(=O)Nc1nc(-c2ccc3c(c2)OCCO3)cs1` yielded a z-score of -0.0358.

(Values after PubChem BioAssay AID488969 (Vanderbilt High Throughput Screening Facility, 2010).)
